# Experimental data published in PubChem BioAssay (NCI).
# Compounds without any hit were thinned out: in the full panel of roughly 79,000, 15% have a hit. Unmarked numbers belong to inactive results. Activity calls are given as the source filed them. No stated cut-off is given here; in the data, active means growth inhibition above about 70%; inactive means the rest.
# Assay: NCI Yeast Anticancer Drug Screen. Data for the mlh1 rad18 strain (AID 175)
# Settings: S. cerevisiae mlh1 rad18 strain growth inhibition; at 50.0 µM; hits give high values
# Description: Growth inhibition of yeast strains with defined genetic alterations is measured as a screen for potential anti-cancer activity. Selected strains with alterations in DNA damage repair or cell cycle control were exposed to compounds and growth inhibition was measured relative to vehicle treated controls. The strain used in this assay is mlh1 rad18
row,Structure (SMILES),growth inhibition
1,C=CCN1C(=O)C(c2ccccc2)(c2ccccc2)NC1=S,-41.1%
2,CCOC(=O)CCC(=O)c1ccc2cc(OC)ccc2c1,27.1%
3,CC1=CC(=O)N2C(OC[C@@H]2c2ccccc2)O1 (stereo not given in full),-21.4%
4,CCCCC(/C=C(/C)C(=O)O)CC (stereo not given),0.9%
5,CCOc1ccccc1/C=C/C(=O)O,-21.4%
6,Cc1cc(=O)[nH]c(=O)n1CCCN(C)CCCn1c(C)cc(=O)[nH]c1=O,-3.95%
7,CC1CC[N-]C(N)N1.CC1CC[N-]C(N)N1.[Cl][Pd][Cl] (stereo not given),-7.1%
8,O=[N+]([O-])c1ccc(N/N=C2\CCC3CC23)c([N+](=O)[O-])c1 (stereo not given),-21.9%
9,CC12CCC3C(CCC4CCCCC43C)C1CCC2CO (stereo not given),36.5%
10,CN1CN=C(Sc2ccc(Cl)cc2[N+](=O)[O-])NC1,-11.7%
11,CCOC(=O)C(NC(C)=O)C(O)c1ccc(Cl)cc1Cl (stereo not given),19.7%
12,NNC(=O)c1ccc(-c2ccc[nH]2)[nH]1,5%
13,O=c1cc(N2CCOCC2)n2c(ccc3ccccc32)n1,-2.6%
14,CCC(=O)N1NC(=O)C(CC)(CC)C1=O,-35.6%
15,NC(CCOCCP(=O)(O)CCOCCC(N)C(=O)O)C(=O)O (stereo not given),-8.75%
16,O=C(NCCCCCCNC(=O)OCCSCCn1cc(C(=O)NC(=O)OCc2ccccc2)c(=O)[nH]c1=O)OCCSCCn1cc(C(=O)NC(=O)OCc2ccccc2)c(=O)[nH]c1=O,-9.95%
17,CCC(C(=O)c1ccccc1)c1cccc2c1N(C(C)=O)CC2 (stereo not given),20.1%
18,O=C(O)C(Cc1cccs1)C(=O)OCCc1ccccc1 (stereo not given),21.7%
19,CC(N)c1ccc2ccccc2c1O (stereo not given),8.05%
20,Cc1ccc(N=C2SC(c3ccc(C)cc3)(c3ccc(C)cc3)c3ccccc32)cc1,-16.1%

row,Structure (SMILES),growth inhibition
1,CC(=O)Nc1ccc(-c2cn3ccccc3n2)cc1,21.8%
2,COc1ccc(OC)c(C(O)P(=O)(c2ccccc2)c2ccccc2)c1 (stereo not given),27.2%
3,CCOC(=O)NC(CC)CO (stereo not given),-6.9%
4,CSc1nc(NC2OCC(O)C(O)C2O)c(Br)c(=O)n1C (stereo not given),36%
5,O=c1[nH]c(=O)n(C2OC(CO)C(O)C2O)cc1OCc1ccccc1 (stereo not given),-31.5%
6,CC[C@@]1(OC(=O)CN2CCNCC2)C(=O)OCc2c1cc1n(c2=O)Cc2cc3ccccc3nc2-1,10.1%
7,C=C1C(=O)OC2/C=C(/CO)C3(O)CC(O)C(C)(CC(OC(=O)/C(C)=C/C)C12)O3 (stereo not given),-27.2%
8,COc1ccccc1/C=C1/C(=O)ON=C1C,-18.5%
9,c1ccc(-c2cc(-c3ccccc3)nc(-c3ccncc3)c2)cc1,-63.7%
10,CC1(C)COC(C2(C)C(=O)C=C(c3ccccc3)c3ccccc32)=N1 (stereo not given),11.8%
11,CCOC(=O)NN(C/C(Cl)=C/Cl)C/C(Cl)=C/Cl,-5.55%
12,O=C(CC(=O)CC(O)(C(F)(F)F)C(F)(F)F)CC(O)(C(F)(F)F)C(F)(F)F,78.2% (active)
13,CCCCCN(CCCCC)C(C)=O,7.45%
14,C1CSCCSCCSCCSC1,-25.4%
15,Cc1c(-c2ccccc2)c2ccccc2n1C,22.5%
16,Cc1ccccc1NS(=O)(=O)c1c(N)ncn1C,5.25%
17,Nc1ncnc(Nc2ccc(S(=O)(=O)O)cc2)n1,-27.2%
18,CCN(CC)CCN1C(=O)c2c(c(-c3ccccc3)c3ccccc3c2-c2ccccc2)C1=O,28%
19,CCCCCCCCCCCCCCCC(=O)N(CCCCCCCCCCC(=O)O)CC(O)C(O)C(OC1OC(CO)C(O)C(O)C1O)C(O)CO (stereo not given),-15.8%
20,c1ccc2c(c1)CCOC2,-3.1%
